The values that follow come from PubChem BioAssay (NCATS).

Where “and” joins values, the source holds several entries; their conditions need not be identical. Identical values can stand only once. Inconclusive results are not listed. Unmarked numbers belong to inactive results. Calls follow the shape of the dose curve; as a rule, active = well fitted inhibition curve with a large enough effect; inconclusive = small, poorly fitted or top-dose-only effect; inactive = flat fitted curve, though single readings scatter.
% is scaled to controls: 0 for no effect and ±100 for the full control effect.

The nature of one assay: Drug repurposing screens with cells derived from glioblastoma tumor samples (AID 1345199). Also: nearly all actives have a fitted effect of over 40% in size. The note with it: GBM patient neurospheres viability, ATP luminescence, 48 h; at 45.9 µM (top of the series); tumour line D. The procedure, abridged: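 Primary testing used CD133+ neurospheres from four GBM patients, seven concentrations, 48 h exposure and ATP-based viability; confirmation added three slower-growing patient lines.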
`COc1c(N2C[C@@H]3CCCN[C@H]3C2)c(F)cc2c(=O)c(C(=O)O)cn(C3CC3)c12`: the activity, negative = cell killing was -16.2% and 10%.

Turning to `Nc1ccn([C@@H]2CS[C@H](CO)O2)c(=O)n1`, the activity, negative = cell killing is -12.1%.

In the case of `CC1(C)O[C@@H]2C[C@@H]3[C@H]4C[C@@H](F)C5=CC(=O)C=C[C@]5(C)[C@@]4(F)[C@@H](O)C[C@]3(C)[C@]2(C(=O)CO)O1`, the activity, negative = cell killing was -1.99%.

In the case of `O=C(O)CO.[NH2-].[NH2-].[Pt+2]`, the activity, negative = cell killing was 26.7%.

Turning to `CC=CC1=C(C(=O)O)N2C(=O)[C@H](NC(=O)[C@H](N)c3ccc(O)cc3)[C@@H]2SC1`, the activity, negative = cell killing was -0.836%.

Consider `O=c1[nH]c(=O)n(C2CCCO2)cc1F` (stereo unspecified), for which the activity, negative = cell killing was -14.2%.

As to `CN1c2cc(O)c(N=NC(N)=O)cc2CC1S(=O)(=O)O` (stereo unspecified), the activity, negative = cell killing was 7.92%.

The assay is the same for the next values; noted with them: GBM patient neurospheres viability, ATP luminescence, 48 h; at 46 µM (top of the series); tumour line A.
With `COc1c(N2C[C@@H]3CCCN[C@H]3C2)c(F)cc2c(=O)c(C(=O)O)cn(C3CC3)c12`, the activity, negative = cell killing is -18.3%.

Consider `Nc1ccn([C@@H]2CS[C@H](CO)O2)c(=O)n1`, for which the activity, negative = cell killing was -14.9%.

As for `CC1(C)O[C@@H]2C[C@@H]3[C@H]4C[C@@H](F)C5=CC(=O)C=C[C@]5(C)[C@@]4(F)[C@@H](O)C[C@]3(C)[C@]2(C(=O)CO)O1`, the activity, negative = cell killing was -7.12%.

Turning to `O=C(O)CO.[NH2-].[NH2-].[Pt+2]`, the activity, negative = cell killing is -24.8%.

Regarding `CC=CC1=C(C(=O)O)N2C(=O)[C@H](NC(=O)[C@H](N)c3ccc(O)cc3)[C@@H]2SC1`, the activity, negative = cell killing was -26.1%.

As to `O=c1[nH]c(=O)n(C2CCCO2)cc1F` (stereo unspecified), the activity, negative = cell killing was -9.36%.

The same assay, now with this note: GBM patient neurospheres viability, ATP luminescence, 48 h; at 46.1 µM (top of the series); tumour line C.
As for `COc1c(N2C[C@@H]3CCCN[C@H]3C2)c(F)cc2c(=O)c(C(=O)O)cn(C3CC3)c12`, the activity, negative = cell killing was 4.44% and 2.53%.

In the case of `Nc1ccn([C@@H]2CS[C@H](CO)O2)c(=O)n1`, the activity, negative = cell killing is 6.78%.

Regarding `CC1(C)O[C@@H]2C[C@@H]3[C@H]4C[C@@H](F)C5=CC(=O)C=C[C@]5(C)[C@@]4(F)[C@@H](O)C[C@]3(C)[C@]2(C(=O)CO)O1`, the activity, negative = cell killing was 2.95%.

With `O=C(O)CO.[NH2-].[NH2-].[Pt+2]`, the activity, negative = cell killing is -11%.

On to `CC=CC1=C(C(=O)O)N2C(=O)[C@H](NC(=O)[C@H](N)c3ccc(O)cc3)[C@@H]2SC1`, for which the activity, negative = cell killing is -17.4%.

On to `COC(=O)C[C@](O)(CCCC(C)(C)O)C(=O)O[C@@H]1C(OC)=C[C@]23CCCN2CCc2cc4c(cc2[C@H]13)OCO4`, for which the activity, negative = cell killing was -97.3%.

Turning to `O=c1[nH]c(=O)n(C2CCCO2)cc1F` (stereo unspecified), the activity, negative = cell killing was -4%.

Consider `CN1c2cc(O)c(N=NC(N)=O)cc2CC1S(=O)(=O)O` (stereo unspecified), for which the activity, negative = cell killing was -16.8%.
